Consider twelve molecules from PubChem BioAssay.

SMILES strings stand for the structures. Records with an inconclusive call do not appear. Calls of active or inactive are those of the source.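 How the source made its calls, unless noted: active means viability increase at or above a cutoff of the median across tested compounds plus 3 SD (cut at about 8.5% in these data, passing the limit was not always enough); inconclusive means some gains above the cutoff, reason not given; inactive means the rest.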

A short description of test [1]: HUVEC growth inhibition – cell-based, human, primary screen (AID 575;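 active means viability at or below 30% in both replicate assays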;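 further: 100% = median of untreated cell wells with 0.1% DMSO on each plate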). The settings on record: HUVEC proliferation, CellTiter-Glo luminescence, 72 h; at 10 µM; stronger effect = lower value. For orientation: ATP-based viability assays read luminescence as a measure of living cells.
A short description of test [2]: H69AR cell proliferation blockers – human, duplicate replicates, primary screen (AID 580;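 active means viability at or under a set limit in both replicates, limit being median viability minus 3 SD, cut at about 48% in these data, passing the limit was not always enough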;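 further: 100% = mean luminescence of untreated wells and 0% = no signal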). As to conditions: H69AR lung tumor cells viability, ATP luminescence, 72 h; at 10 µM; stronger effect = lower value.
Test [3] is described as follows: MRP1 drug-resistance reversers in H69AR cells – cell-based, doxorubicin co-treatment, pilot screen (AID 601;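 active means viability loss from added drug above about 55%, and viability with drug at most 40%, in both replicates, limit read from the data, passing the limit was not always enough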). The settings on record: CellTiter-Glo, 72 h, at 10 µM; for differential viability (reversal): stronger effect = higher value.
A short description of test [4]: yeast transport mutant growth inhibition pilot in 384-well plates, post-Golgi transport modulator project (AID 636; in the data active means inhibition above about 31%). As to conditions: absorbance 615 nm, about 18 h, stronger effect = higher value.
Test [5] is described as follows: growth suppression of yeast trafficking mutant, preliminary HTS, modulators of trafficking downstream of Golgi apparatus project, 1536-format plate, OD 615 nm (AID 637; in the data active means inhibition above about 30%). The settings on record: yeast transport mutant growth, absorbance 615 nm, 18 h; stronger effect = higher value.
Test [6] is described as follows: S. cerevisiae growth inhibition in permissive medium (OD615), pilot counter-assay for S. cerevisiae lifespan shortening project, permissive growth control (AID 705;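 active means growth inhibition above 25% in both replicates, a cutoff set 3 SD above the mean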). As to conditions: OD615, 24 h, at 10 µM, stronger effect = higher value.
A short description of test [7]: S. cerevisiae growth inhibition in restrictive medium, OD615, pilot screen, restrictive growth control, yeast lifespan reduction project (AID 706;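 active means growth inhibition above a set limit, 3 SD over mean compound inhibition, in both replicates, cut at about 43% in these data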;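 further: modified DeaD lifespan yeast strain shifted to restrictive glucose medium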). The settings on record: OD615, 48 h, at 10 µM, stronger effect = higher value.
Test [8] in a line: doxorubicin toxicity protection in MRP-1 cells – H69AR cells, CellTiter-Glo, duplicate, MRP-1 activator project, pilot screen (AID 807).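 Further: compound pretreatment 18-22 h then 72 h combined with doxorubicin; 0% = doxorubicin alone and 100% = vehicle without doxorubicin.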 The settings on record: H69AR viability with doxorubicin, CellTiter-Glo luminescence; at 10 µM; stronger effect = higher value.
A short description of test [9]: viability of HCT116 without oncogenic beta-catenin – human colon tumor cells, pilot screen (AID 823;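 active means cell viability at or below a set limit in both duplicate runs, the limit being the all-compound median minus 4 SD, cut at about 23% in these data, passing the limit was not always enough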;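 further: 0% = wells killed by 20 µM Hyamine and 100% = untreated DMSO cell wells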). The settings on record: HCT116 beta-catenin knockout viability, CellTiter-Glo, 60 h; at 10 µM; stronger effect = lower value.
A short description of test [10]: viability of PTEN-null HCT116 cells – cell-based, HCT116 clonal line, CellTiter-Glo, pilot screen (AID 824;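 active means viability at or below 27.92% in each of two runs, the all-compound median minus 4 SD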;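 further: 0% = 20 µM Hyamine control and 100% = vehicle cell control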). The settings on record: HCT116 PTEN-deleted viability, 60 h, at 10 µM, stronger effect = lower value.
A short description of test [11]: RAM pathway blockade in budding yeast – dse1pr::URA3 reporter, 5-FOA selection, pilot screen (AID 869;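 active means inhibition over a set limit, the all-compound mean plus 3 SD, in both replicate runs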;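 further: 0% = DMSO wells with no growth and 100% = 10 µM 1-NA-PP1 with full growth; RAM network block rescues cells from 5-FOA so hits raise OD615 growth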). As to conditions: S. cerevisiae dse1pr::URA3 5-FOA growth, OD615, 2 d; at 10 µM; stronger effect = higher value; strain carries analog-sensitive mutant Cbk1 kinase.
Test [12] in a line: RAM signaling pathway blockade in yeast – S. cerevisiae, Pdr1DBD-CYC8 efflux-inhibited sensitized strain, primary screen (AID 1298;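 active means RAM network inhibition above 8.4% in each of two replicates, 3 SD over the compound average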;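 further: 0% = DMSO untreated cells without growth and 100% = 10 µM 1-NA-PP1 full growth; higher means more yeast growth rescued from 5-FOA killing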). The settings on record: S. cerevisiae cbk1-as DSE1-URA3 strain, 5-FOA growth OD615, 2 d; at 50 µM; stronger effect = higher value.
[13] abbreviates: H69AR cells + 2 uM doxorubicin, measured here: viability with 2 uM doxorubicin, stronger effect = lower value.
[14] abbreviates: H69AR cells, compound alone cytotoxicity.

As usually defined, the viability is a read-out of living cells in per cent, often relative to untreated cells. A word on the inhibition: it is the drop in the measured response relative to a control, in per cent. On to `c1ccc2c(c1)ccc1nnc(-c3ccc4c(c3)OCO4)n12`, for which the viability was 98.7% (inactive) in test [1]; 96% (inactive) in test [2]; 91.1% in test [3] (setting [13]); 96% in test [3] (setting [14]); 93.7% (inactive) in test [9]; 90.9% (inactive) in test [10]. Also, in test [3] (H69AR cells + 2 uM doxorubicin), the differential viability (reversal) is 4.88% (inactive). The inhibition in test [4] is -1.82% (inactive); in test [5], 3.33% (inactive); in [11], 1.31% (inactive). Further, the growth inhibition was -7.74% (inactive) in test [6] and 2.03% (inactive) in [7]. In addition, the viability increase in [8] was -5.23% (inactive). Besides, the RAM network inhibition in test [12] was 1.81% (inactive).
`COc1cccc(N2CCN(c3c4c(nc5ncnn35)CCC4)CC2)c1`: the viability was 68.7% (inactive) in test [1]; 86.9% (inactive) in test [2]; 76.5% in [3] (setting [13]); 86.9% in test [3] (setting [14]); 77.5% (inactive) in [9]; 92.9% (inactive) in [10]. Further, the differential viability (reversal) in [3] (H69AR cells + 2 uM doxorubicin) was 10.4% (inactive). Moreover, the inhibition in [4] is -4.55% (inactive); in test [5] it was 8.73% (inactive); in [11] it was 0.465% (inactive). Besides, the growth inhibition in test [6] is -0.38% (inactive); in [7], 16.8% (inactive). Besides, the viability increase in test [8] is -1.17% (inactive). In test [12], the RAM network inhibition was 4.78% (inactive).
Take `Cc1ccc(S(=O)(=O)c2nc(-c3ccco3)oc2SCC(=O)NCC2CCCO2)cc1` (stereo not drawn): the viability in test [1] is 101% (inactive); in test [2], 92.8% (inactive); in [3] (setting [13]), 86.4%; in test [3] (setting [14]), 92.8%; in test [9] it was 101% (inactive); in [10], 104% (inactive). Besides, in [3] (H69AR cells + 2 uM doxorubicin), the differential viability (reversal) was 6.32% (inactive). Further, the inhibition in test [4] is -0.13% (inactive); in test [5], -3.02% (inactive); in test [11] it was 1.47% (inactive). Also, the values for the growth inhibition in [6] and in test [7] were 0.025% (inactive) and 0.35% (inactive), respectively. Besides, in test [8], the viability increase is -2.88% (inactive). In test [12], the RAM network inhibition was 2.72% (inactive).
Consider `COc1ccccc1OCC(O)CN1C(=O)NC(C)(C)C1=O` (stereo not drawn), for which the growth inhibition in [6] was -7.73% (inactive); in test [7], -7.44% (inactive). In [8], the viability increase was -0.34% (inactive). Further, the figures for the viability in test [9] and in test [10] were 93.4% (inactive) and 91.6% (inactive), respectively. Further, the RAM network inhibition in [12] was 2.29% (inactive).
As to `Cc1cc(C)cc(NC(=O)CSc2nnc(Cn3c(=O)sc4ccccc43)n2C)c1`, the results for the growth inhibition in [6] and in test [7] were -6.84% (inactive) and -21.8% (inactive), respectively. Also, the viability increase in test [8] is -2.93% (inactive). Besides, the results for the viability in test [9] and in [10] were 98.2% (inactive) and 94.9% (inactive), respectively. The RAM network inhibition in test [12] was 1.37% (inactive).
As to `O=C(Nc1ccccc1-c1nc2ccccc2s1)c1ccco1`, the growth inhibition in [6] was -6.38% (inactive); in [7], -20.9% (inactive). Besides, the viability increase in [8] was -5.19% (inactive). Moreover, the viability in test [9] was 74.7% (inactive); in [10], 61.9% (inactive). Moreover, in [12], the RAM network inhibition was 6.4% (inactive).
Consider `C#CCSc1nnc(-c2c[nH]c3ccccc23)n1C`, for which the results for the growth inhibition in [6] and in test [7] were 0.22% (inactive) and 8.42% (inactive), respectively. Besides, in test [8], the viability increase is -2.77% (inactive). The viability in test [9] was 98.3% (inactive); in [10], 93.5% (inactive). In addition, the RAM network inhibition in [12] is -0.92% (inactive).
Turning to `CCC(C(=O)N1CCN(c2cccc(Cl)c2)CC1)c1ccccc1` (stereo not drawn), the growth inhibition was 1.93% (inactive) in test [6] and -5.71% (inactive) in test [7]. The viability increase in [8] is -4.98% (inactive). The viability in test [9] was 57.7% (inactive); in test [10] it was 63% (inactive). Moreover, the RAM network inhibition in [12] is 8.74% (inactive).
With `COc1ccc(-n2c(SCC(=O)N3CCCC3)nc3c([nH]c4ccccc43)c2=O)cc1`, the results for the growth inhibition in test [6] and in test [7] were -20.2% (inactive) and -19.5% (inactive), respectively. In test [8], the viability increase is -3.04% (inactive). For the same molecule, the viability in [9] was 105% (inactive); in test [10] it was 93.7% (inactive). Also, in test [12], the RAM network inhibition was 1.9% (inactive).
Regarding `CC(c1ccco1)N(C(=O)c1ccc(S(=O)(=O)N2CCCCC2)cc1)c1ccccn1` (stereo not drawn), the viability in test [1] is 87.5% (inactive); in test [2], 86% (inactive); in [3] (setting [13]), 94.2%; in test [3] (setting [14]), 86%; in [9] it was 97.4% (inactive). In addition, the differential viability (reversal) in test [3] (H69AR cells + 2 uM doxorubicin) was -8.22% (inactive). Besides, the inhibition in test [4] was -4.03% (inactive); in test [5], 1.27% (inactive); in test [11], 1.19% (inactive). Further, the growth inhibition in test [6] was -17.7% (inactive); in test [7] it was 2.26% (inactive). Also, the viability increase in test [8] is -4.13% (inactive). The RAM network inhibition in test [12] is 3.18% (inactive).
Regarding `Cc1cccc(-c2nc(CS(=O)CC(=O)N3CCN(C)CC3)c(C)o2)c1` (stereo not drawn), the growth inhibition in [6] is -8.17% (inactive); in test [7] it was -8.82% (inactive). The viability increase in test [8] was -1.78% (inactive). Also, the viability in test [9] was 95.9% (inactive); in test [10], 99.5% (inactive). For the same molecule, the RAM network inhibition in test [12] was 2.3% (inactive).
As for `FC(F)(F)c1nc(N2CCN(c3ccccc3)CC2)nc2c1CCCCC2`, the growth inhibition in test [6] is -16.6% (inactive); in test [7] it was -18.3% (inactive). In addition, in test [8], the viability increase is -0.3% (inactive). The viability was 72.5% (inactive) in [9] and 73.4% (inactive) in test [10]. Besides, the RAM network inhibition in [12] is 9.39% (inactive).
